Measured values published in publication PMC7862700, “An all-to-all approach to the identification of sequence-specific readers for epigenetic DNA modifications on cytosine”.

Assays:
Assay in all cases: DAPPL (digital affinity profiling via proximity ligation, sequencing); 10 mM Tris-HCl pH 7.5, 50 mM NaCl, 1 mM DTT, 4% glycerol, room temperature, 30 min; GST-TFs on glutathione beads, 16-mer random dsDNA library, 0.1% formaldehyde crosslink after washing; high values mean tight binding
FEV = target: T1, FEV (Homo sapiens, UniProt Q99581 1-238); settings: protein: recombinant; tags: N-terminal GST; dsDNA, one strand shown
T1 sequence: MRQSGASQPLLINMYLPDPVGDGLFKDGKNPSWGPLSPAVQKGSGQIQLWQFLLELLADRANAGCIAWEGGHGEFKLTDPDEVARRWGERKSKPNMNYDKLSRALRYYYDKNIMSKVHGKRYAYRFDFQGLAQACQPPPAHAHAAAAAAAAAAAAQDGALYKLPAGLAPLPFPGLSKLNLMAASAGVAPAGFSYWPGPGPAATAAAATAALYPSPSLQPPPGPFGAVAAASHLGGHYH
In short: (§1)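 In yeast, human transcription factors were expressed with a GST fusion, then pulled down on glutathione beads and given DNA barcodes. Pooled with a tag-only sample, they were exposed to 200 nmole of a 16-mer random double-stranded DNA library (Tris/NaCl/DTT/glycerol buffer, room temperature, 30 min), washed, crosslinked with 0.1% formaldehyde, proximity-ligated using BsaI/T4 ligase for 1 h at 37 °C, PCR-amplified and read on an Illumina NextSeq500. Each hexamer's frequency of reads for a factor, divided by the matching frequency for the tag-only sample, gives the binding signal.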

ETV5 = ETV5 (Homo sapiens, UniProt P41161 1-510); settings: protein: recombinant; tags: N-terminal GST; dsDNA, one strand shown
Sequence of ETV5 (P41161 whole entry): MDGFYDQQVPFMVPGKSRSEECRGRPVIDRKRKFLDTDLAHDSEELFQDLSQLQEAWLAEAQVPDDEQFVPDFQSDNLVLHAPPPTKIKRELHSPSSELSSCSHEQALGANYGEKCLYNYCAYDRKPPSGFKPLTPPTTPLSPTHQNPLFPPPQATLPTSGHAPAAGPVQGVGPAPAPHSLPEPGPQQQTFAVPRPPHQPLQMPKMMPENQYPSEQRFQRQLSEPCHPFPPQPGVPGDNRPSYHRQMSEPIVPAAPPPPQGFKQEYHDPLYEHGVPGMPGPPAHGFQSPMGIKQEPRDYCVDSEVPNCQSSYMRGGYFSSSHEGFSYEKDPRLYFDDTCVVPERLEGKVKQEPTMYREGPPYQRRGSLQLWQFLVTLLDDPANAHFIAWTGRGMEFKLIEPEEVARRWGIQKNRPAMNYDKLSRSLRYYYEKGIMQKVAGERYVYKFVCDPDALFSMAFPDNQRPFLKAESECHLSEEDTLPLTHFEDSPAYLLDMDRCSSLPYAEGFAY
In short: as §1

HSF1 = HSF1 (Homo sapiens, UniProt Q00613 1-529); settings: protein: recombinant; tags: N-terminal GST; chain copies: 3; dsDNA, one strand shown
Sequence of HSF1 (Q00613 whole entry): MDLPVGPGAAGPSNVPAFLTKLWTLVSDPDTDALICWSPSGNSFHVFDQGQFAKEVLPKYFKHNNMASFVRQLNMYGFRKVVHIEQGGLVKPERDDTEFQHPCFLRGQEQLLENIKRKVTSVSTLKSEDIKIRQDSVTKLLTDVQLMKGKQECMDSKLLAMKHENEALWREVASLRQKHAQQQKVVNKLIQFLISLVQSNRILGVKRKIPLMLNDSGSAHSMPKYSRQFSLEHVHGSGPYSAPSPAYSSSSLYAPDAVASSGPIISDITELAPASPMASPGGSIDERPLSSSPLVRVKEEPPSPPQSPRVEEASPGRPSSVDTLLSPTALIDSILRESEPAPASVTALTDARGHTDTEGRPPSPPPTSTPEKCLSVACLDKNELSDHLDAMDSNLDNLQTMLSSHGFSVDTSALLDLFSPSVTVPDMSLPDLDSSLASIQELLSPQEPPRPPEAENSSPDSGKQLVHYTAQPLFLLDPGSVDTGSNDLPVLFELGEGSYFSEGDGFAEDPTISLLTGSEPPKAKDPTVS
In short: as §1

ELF4 = ELF4 (Homo sapiens, UniProt Q99607 1-663); settings: protein: recombinant; tags: N-terminal GST; dsDNA, one strand shown
Sequence of ELF4 (Q99607 whole entry): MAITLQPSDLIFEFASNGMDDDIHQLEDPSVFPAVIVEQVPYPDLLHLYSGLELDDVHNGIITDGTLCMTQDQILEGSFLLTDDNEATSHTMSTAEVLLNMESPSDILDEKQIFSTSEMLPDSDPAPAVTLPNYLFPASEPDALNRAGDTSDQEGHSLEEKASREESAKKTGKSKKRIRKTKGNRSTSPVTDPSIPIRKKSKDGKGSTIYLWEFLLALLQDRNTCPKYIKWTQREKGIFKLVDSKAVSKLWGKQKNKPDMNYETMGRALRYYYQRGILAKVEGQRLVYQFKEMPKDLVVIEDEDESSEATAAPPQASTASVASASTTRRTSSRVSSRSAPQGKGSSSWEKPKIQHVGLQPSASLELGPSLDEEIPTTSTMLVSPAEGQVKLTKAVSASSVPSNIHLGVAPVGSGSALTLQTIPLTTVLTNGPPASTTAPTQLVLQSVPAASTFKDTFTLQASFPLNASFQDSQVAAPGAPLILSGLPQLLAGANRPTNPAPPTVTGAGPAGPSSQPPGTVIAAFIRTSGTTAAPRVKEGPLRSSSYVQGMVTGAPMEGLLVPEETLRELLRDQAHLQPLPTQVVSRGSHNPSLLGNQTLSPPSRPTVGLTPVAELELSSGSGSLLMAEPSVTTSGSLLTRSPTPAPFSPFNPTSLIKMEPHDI
In short: as §1

ELK4 = target: T2, ELK4 (Homo sapiens, UniProt P28324-2 1-405); settings: protein: recombinant; tags: N-terminal GST; dsDNA, one strand shown
T2 sequence: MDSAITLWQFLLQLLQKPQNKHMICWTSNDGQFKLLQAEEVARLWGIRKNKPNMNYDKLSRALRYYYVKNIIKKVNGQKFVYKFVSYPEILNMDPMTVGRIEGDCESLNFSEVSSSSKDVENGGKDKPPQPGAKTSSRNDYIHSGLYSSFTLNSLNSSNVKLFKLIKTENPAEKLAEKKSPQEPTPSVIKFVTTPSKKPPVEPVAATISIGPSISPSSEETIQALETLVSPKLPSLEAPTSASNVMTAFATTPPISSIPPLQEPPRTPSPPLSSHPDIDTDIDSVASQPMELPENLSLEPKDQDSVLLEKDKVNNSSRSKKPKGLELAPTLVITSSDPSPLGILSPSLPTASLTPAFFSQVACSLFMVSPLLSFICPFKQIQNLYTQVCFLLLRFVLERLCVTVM
In short: as §1

ETV2 = target: T3, ETV2 (Homo sapiens, UniProt O00321 1-342); settings: protein: recombinant; tags: N-terminal GST; dsDNA, one strand shown
T3 sequence: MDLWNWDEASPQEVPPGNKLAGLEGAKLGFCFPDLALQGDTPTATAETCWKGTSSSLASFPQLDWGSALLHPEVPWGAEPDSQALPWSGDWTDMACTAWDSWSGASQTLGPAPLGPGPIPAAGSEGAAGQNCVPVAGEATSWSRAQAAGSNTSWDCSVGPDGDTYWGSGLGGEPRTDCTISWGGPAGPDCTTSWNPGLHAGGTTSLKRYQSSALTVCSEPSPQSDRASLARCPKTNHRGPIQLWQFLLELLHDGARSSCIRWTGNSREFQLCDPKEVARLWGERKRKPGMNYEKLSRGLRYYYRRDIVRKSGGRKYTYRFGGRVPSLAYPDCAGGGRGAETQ
In short: as §1

ELF3 = target: T4, ELF3 (Homo sapiens, UniProt P78545 1-371); settings: protein: recombinant; tags: N-terminal GST; dsDNA, one strand shown
T4 sequence: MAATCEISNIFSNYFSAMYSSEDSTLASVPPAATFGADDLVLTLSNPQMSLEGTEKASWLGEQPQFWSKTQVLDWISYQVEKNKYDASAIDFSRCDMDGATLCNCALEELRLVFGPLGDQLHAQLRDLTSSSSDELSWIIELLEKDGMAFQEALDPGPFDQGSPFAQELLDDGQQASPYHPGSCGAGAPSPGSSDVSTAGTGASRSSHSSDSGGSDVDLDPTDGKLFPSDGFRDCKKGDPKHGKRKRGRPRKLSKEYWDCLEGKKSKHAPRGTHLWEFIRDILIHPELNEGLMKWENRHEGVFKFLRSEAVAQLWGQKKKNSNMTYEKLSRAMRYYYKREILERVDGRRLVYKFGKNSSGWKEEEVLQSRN
In short: as §1

CRX = CRX (Homo sapiens, UniProt O43186 1-299); settings: protein: recombinant; tags: N-terminal GST; dsDNA, one strand shown
Sequence of CRX (O43186 whole entry): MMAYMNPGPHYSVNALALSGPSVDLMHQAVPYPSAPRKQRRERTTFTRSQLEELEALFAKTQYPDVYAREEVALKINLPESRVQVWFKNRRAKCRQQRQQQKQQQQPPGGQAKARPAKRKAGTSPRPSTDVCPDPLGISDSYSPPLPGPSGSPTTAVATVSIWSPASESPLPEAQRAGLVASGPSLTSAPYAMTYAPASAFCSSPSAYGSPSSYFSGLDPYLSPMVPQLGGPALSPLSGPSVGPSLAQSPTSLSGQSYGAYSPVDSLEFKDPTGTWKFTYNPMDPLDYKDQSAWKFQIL
In short: as §1

ETV1 = ETV1 (Homo sapiens, UniProt P50549 1-477); settings: protein: recombinant; tags: N-terminal GST; dsDNA, one strand shown
Sequence of ETV1 (P50549 whole entry): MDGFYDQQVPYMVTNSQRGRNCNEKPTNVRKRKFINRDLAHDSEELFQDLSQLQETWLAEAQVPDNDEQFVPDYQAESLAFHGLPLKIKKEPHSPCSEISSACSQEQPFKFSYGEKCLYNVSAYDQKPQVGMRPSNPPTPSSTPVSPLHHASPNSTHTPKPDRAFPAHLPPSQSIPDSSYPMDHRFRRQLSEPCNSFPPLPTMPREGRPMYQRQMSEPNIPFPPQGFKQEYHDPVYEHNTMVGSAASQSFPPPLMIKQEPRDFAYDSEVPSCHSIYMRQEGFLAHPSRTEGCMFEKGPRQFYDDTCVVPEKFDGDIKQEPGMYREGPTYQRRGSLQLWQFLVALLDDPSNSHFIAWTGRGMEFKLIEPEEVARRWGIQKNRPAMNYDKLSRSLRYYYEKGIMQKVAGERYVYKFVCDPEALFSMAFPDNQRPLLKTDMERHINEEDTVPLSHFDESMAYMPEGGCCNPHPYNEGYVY
In short: as §1

ERF = target: T5, ERF (Homo sapiens, UniProt P50548 1-548); settings: protein: recombinant; tags: N-terminal GST; dsDNA, one strand shown
T5 sequence: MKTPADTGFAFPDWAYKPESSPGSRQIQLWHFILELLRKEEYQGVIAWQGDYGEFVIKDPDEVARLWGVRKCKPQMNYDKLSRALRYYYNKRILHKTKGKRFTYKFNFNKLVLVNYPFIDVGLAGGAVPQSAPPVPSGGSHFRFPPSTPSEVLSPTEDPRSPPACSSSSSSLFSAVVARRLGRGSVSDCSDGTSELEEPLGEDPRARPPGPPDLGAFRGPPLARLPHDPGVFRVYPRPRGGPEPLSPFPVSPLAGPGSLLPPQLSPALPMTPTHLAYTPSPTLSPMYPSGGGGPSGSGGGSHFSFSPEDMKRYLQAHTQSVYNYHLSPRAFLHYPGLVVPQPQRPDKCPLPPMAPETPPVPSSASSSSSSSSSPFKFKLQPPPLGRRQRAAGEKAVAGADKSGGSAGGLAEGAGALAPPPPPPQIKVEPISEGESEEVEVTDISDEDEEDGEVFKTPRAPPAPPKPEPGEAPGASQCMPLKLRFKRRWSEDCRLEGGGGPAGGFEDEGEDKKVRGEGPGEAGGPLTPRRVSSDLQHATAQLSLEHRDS
In short: as §1

ETV3L = target: T6, ETV3L (Homo sapiens, UniProt Q6ZN32 1-361); settings: protein: recombinant; tags: N-terminal GST; dsDNA, one strand shown
T6 sequence: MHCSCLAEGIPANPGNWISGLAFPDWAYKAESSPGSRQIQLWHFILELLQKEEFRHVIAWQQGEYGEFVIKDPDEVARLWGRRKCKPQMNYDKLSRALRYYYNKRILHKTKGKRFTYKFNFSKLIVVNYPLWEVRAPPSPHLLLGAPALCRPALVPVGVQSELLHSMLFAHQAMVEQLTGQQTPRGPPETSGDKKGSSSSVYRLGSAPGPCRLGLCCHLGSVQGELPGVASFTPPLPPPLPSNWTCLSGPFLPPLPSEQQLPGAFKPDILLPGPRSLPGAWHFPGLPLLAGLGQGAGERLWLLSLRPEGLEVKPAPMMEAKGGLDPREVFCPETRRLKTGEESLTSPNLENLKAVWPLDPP
In short: as §1

ETS2 = target: T7, ETS2 (Homo sapiens, UniProt P15036 1-469); settings: protein: recombinant; tags: N-terminal GST; dsDNA, one strand shown
T7 sequence: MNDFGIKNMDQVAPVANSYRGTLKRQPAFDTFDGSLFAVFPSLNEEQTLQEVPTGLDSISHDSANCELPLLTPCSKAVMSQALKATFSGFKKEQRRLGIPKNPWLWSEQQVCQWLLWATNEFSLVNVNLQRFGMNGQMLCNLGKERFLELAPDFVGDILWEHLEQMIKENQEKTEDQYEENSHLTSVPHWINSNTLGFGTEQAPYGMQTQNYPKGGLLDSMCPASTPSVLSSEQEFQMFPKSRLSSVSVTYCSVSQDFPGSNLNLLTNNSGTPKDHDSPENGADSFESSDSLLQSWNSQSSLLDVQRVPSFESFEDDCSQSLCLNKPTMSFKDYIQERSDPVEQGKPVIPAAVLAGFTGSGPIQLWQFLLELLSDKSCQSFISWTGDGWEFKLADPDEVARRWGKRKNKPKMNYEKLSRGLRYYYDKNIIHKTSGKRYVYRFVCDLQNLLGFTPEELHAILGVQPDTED
In short: as §1

SPDEF = target: T8, SPDEF (Homo sapiens, UniProt O95238 1-335); settings: protein: recombinant; tags: N-terminal GST; dsDNA, one strand shown
T8 sequence: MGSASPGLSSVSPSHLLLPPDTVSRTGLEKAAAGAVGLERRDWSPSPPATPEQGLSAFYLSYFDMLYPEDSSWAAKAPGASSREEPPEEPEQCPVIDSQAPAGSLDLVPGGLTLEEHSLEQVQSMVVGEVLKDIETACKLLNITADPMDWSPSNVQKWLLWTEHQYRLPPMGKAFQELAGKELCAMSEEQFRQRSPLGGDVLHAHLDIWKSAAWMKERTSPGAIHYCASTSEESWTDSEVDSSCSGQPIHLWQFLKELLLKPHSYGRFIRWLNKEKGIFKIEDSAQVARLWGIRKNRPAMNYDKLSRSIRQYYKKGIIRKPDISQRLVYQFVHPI
In short: as §1

ETV7 = target: T9, ETV7 (Homo sapiens, UniProt Q9Y603 1-341); settings: protein: recombinant; tags: N-terminal GST; dsDNA, one strand shown
T9 sequence: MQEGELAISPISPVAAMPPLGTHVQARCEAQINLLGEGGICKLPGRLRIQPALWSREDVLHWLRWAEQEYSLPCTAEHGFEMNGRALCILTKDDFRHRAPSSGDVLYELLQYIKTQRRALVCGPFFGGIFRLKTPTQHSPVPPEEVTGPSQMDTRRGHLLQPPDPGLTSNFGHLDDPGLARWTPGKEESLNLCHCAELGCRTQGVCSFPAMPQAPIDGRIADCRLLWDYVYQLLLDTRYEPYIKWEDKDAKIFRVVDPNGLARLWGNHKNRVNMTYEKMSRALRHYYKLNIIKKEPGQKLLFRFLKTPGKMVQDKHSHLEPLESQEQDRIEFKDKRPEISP
In short: as §1

ELF5 = target: T10, ELF5 (Homo sapiens, UniProt Q9UKW6-2 1-255); settings: protein: recombinant; tags: N-terminal GST; dsDNA, one strand shown
T10 sequence: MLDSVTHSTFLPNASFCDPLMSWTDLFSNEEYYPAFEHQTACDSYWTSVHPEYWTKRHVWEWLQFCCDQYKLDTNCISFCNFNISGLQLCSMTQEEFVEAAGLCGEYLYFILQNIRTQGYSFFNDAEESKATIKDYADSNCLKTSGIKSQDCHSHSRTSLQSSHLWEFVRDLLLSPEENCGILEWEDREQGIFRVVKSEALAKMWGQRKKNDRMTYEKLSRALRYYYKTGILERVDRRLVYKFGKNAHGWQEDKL
In short: as §1

ETV3 = target: T11, ETV3 (Homo sapiens, UniProt P41162-2 1-143); settings: protein: recombinant; tags: N-terminal GST; dsDNA, one strand shown
T11 sequence: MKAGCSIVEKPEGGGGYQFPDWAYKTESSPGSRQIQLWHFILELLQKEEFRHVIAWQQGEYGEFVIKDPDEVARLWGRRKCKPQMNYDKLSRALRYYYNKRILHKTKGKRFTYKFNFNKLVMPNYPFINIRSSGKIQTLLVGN
In short: as §1

ETV6 = ETV6 (Homo sapiens, UniProt P41212 1-452); settings: protein: recombinant; tags: N-terminal GST; dsDNA, one strand shown
Sequence of ETV6 (P41212 whole entry): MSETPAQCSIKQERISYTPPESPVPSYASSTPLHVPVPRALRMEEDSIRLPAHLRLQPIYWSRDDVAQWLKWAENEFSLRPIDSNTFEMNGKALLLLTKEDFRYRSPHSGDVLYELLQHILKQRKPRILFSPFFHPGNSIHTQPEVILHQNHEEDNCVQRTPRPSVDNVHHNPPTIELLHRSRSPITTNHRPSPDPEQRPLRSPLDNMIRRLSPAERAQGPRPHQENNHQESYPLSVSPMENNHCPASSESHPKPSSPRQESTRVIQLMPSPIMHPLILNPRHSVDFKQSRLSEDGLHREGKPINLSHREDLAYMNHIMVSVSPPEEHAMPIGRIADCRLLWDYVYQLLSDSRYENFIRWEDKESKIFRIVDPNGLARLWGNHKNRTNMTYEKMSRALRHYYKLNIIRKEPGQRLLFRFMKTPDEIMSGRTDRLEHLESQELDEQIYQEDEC
In short: as §1

Row | Sequence | binding signal (FEV) | binding signal (ETV5) | binding signal (HSF1) | binding signal (ELF4) | binding signal (ELK4) | binding signal (ETV2) | binding signal (ELF3) | binding signal (CRX) | binding signal (ETV1) | binding signal (ERF) | binding signal (ETV3L) | binding signal (ETS2) | binding signal (SPDEF) | binding signal (ETV7) | binding signal (ELF5) | binding signal (ETV3) | binding signal (ETV6)
1 | CTTTAG | 1.18 fold enrichment (6-mer frequency, TF over GST control) | 1.1 fold enrichment (6-mer frequency, TF over GST control) | 1.37 fold enrichment (6-mer frequency, TF over GST control) | 1.26 fold enrichment (6-mer frequency, TF over GST control) | 1.15 fold enrichment (6-mer frequency, TF over GST control) | 1.23 fold enrichment (6-mer frequency, TF over GST control) | 1.34 fold enrichment (6-mer frequency, TF over GST control) | 1.51 fold enrichment (6-mer frequency, TF over GST control) | 1.24 fold enrichment (6-mer frequency, TF over GST control) | 1.16 fold enrichment (6-mer frequency, TF over GST control) | 1.23 fold enrichment (6-mer frequency, TF over GST control) | 1.17 fold enrichment (6-mer frequency, TF over GST control) | 1.02 fold enrichment (6-mer frequency, TF over GST control) | 1.2 fold enrichment (6-mer frequency, TF over GST control) | 1.05 fold enrichment (6-mer frequency, TF over GST control) | 1.28 fold enrichment (6-mer frequency, TF over GST control) | 1.21 fold enrichment (6-mer frequency, TF over GST control)
2 | CTATAG | 1.04 fold enrichment (6-mer frequency, TF over GST control) | 1.1 fold enrichment (6-mer frequency, TF over GST control) | 1.03 fold enrichment (6-mer frequency, TF over GST control) | 1.02 fold enrichment (6-mer frequency, TF over GST control) | 1.14 fold enrichment (6-mer frequency, TF over GST control) | 1.27 fold enrichment (6-mer frequency, TF over GST control) | 1.04 fold enrichment (6-mer frequency, TF over GST control) | 1.05 fold enrichment (6-mer frequency, TF over GST control) | 1.01 fold enrichment (6-mer frequency, TF over GST control) | 1.03 fold enrichment (6-mer frequency, TF over GST control) | 1.05 fold enrichment (6-mer frequency, TF over GST control) | 1 fold enrichment (6-mer frequency, TF over GST control) | – | – | 1.05 fold enrichment (6-mer frequency, TF over GST control) | 1.09 fold enrichment (6-mer frequency, TF over GST control) | 1.04 fold enrichment (6-mer frequency, TF over GST control)
